Drawing on PubChem BioAssay AID2284181 (EPA ToxCast), this text covers outcome and AC50 for 3 compounds.

Records with an inconclusive call do not appear. Activity calls are given as the source filed them. The calls were made as follows: active = hit-call score of the fitted dose curve at least 0.9, where 1 is the maximum; inconclusive = response in the unintended direction; inactive = score below 0.9.

human Serotonin Receptor 5-HT1A, HTR1A (gene 3350), sequence (P08908 whole entry, looked up): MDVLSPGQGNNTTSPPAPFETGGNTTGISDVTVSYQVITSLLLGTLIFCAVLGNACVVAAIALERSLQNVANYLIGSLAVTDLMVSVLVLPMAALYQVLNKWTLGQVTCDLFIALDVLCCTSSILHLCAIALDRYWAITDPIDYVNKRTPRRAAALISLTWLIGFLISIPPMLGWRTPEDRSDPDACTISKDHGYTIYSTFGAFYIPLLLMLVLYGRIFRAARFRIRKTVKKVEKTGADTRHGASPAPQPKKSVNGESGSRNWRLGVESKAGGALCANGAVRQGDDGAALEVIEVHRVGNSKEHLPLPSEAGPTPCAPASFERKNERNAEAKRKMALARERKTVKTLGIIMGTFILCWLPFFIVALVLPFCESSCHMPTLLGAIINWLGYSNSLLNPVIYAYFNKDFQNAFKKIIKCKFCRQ

The test concerns the target human Serotonin Receptor 5-HT1A, HTR1A (gene 3350) (UniProt P08908). Nature of the test: ERF_FR_GPCR_hHTR1A: Eurofins (ERF) G Protein-Coupled Receptor (GPCR) Radioligand Binding LeadHunter Assay for human Serotonin Receptor 5-HT1A Agonism, conducted at France lab site. As to the method:
ERF_FR_GPCR_hHTR1A is a biochemical, single-readout assay that uses extracted gene-proteins in a cell-free assay. Measurements were taken 1 hour after chemical dosing in a 96-well plate. See 5-HT1A Human Serotonin GPCR Binding (Agonist Radioligand) Assay, Cerep.ERF_FR_GPCR_hHTR1A is an assay component calculated from the ERF_FR_GPCR_hHTR1A assay. It is designed to measure radioligand binding using a type of binding reporter as detected by scintillation counting with radiometry technology.Data from the assay component ERF_FR_GPCR_hHTR1A was analyzed at the assay endpoint, ERF_FR_GPCR_hHTR1A, in the positive analysis fitting direction relative to DMSO as the negative control and baseline of activity. Using a type of binding reporter, gain-of-signal activity can be used to understand changes in binding as they relate to gene HTR1A. To generalize the intended target to other relatable targets, this assay endpoint is annotated to the gpcr intended target family, where the subfamily is serotonin.
Human cells are incubated for 60 minutes at room temprature with [3H]8-OH-DPAT ligand (0.5 nM) and 8-OH-DPAT as control inhibitor. Test Sample Requirements: Minimum for 1) Screen: 60 ul of 10 mM stock -OR- 1 mg (pre-weighed) for 10 uM final testing. 2) Dose Response: 90 ul of 10 mM stock -OR- 1 mg (pre-weighed) for a top concentration at 10 uM.
With `CCCCC[C@H](O)CC(=O)CCc1ccc(O)c(OC)c1`, the result was inactive. On to `O=C(/C=C/c1ccc(O)cc1)CC(=O)/C=C/c1ccc(O)cc1`, for which the result was inactive. On to `COc1cc(/C=C/C(=O)CC(=O)/C=C/c2ccc(O)c(OC)c2)ccc1O`, for which the AC50 was 2010 nM (active).
